Assay results published in PubChem BioAssay (NCATS).
Records with an inconclusive call do not appear. Calls of active or inactive are those of the source. The call rests on the fitted dose curve; in most records, active means well fitted curve in the direction sought with a large enough effect; inconclusive means small, poorly fitted or top-dose-only effect, or another doubt; inactive means no such curve, though single readings can be large; an effect the other way counts as inactive or inconclusive.

Legend:
[1] = Quantitative High-Throughput drug screen in 47 multiple myeloma cell lines against the NCATS MIPE library collection: JIM3_ECACC cell viability assay (AID 1918963; further: nearly all actives have a fitted effect of over 35% in size)
Procedure, shortened: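 Inhibition of cell viability is measured here. Each line was plated at 500 cells per well, treated with MIPE 4.0 drugs, kept 48 hours at 37C, then assayed for ATP content by CellTiter-Glo luminescence.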

[2] = Quantitative High-Throughput drug screen in 47 multiple myeloma cell lines against the NCATS MIPE library collection: JIM1_ECACC cell viability assay (AID 1918964)
Procedure, shortened: (§1)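 Steps: seed 500 cells per well; pin-transfer MIPE 4.0 library; incubate 48 h at 37C, 5% CO2, humidified; add CellTiter-Glo, 5 min room temperature; read luminescence.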

[3] = Quantitative High-Throughput drug screen in 47 multiple myeloma cell lines against the NCATS MIPE library collection: INA6_PLB cell viability assay (AID 1918965; further: nearly all actives have a fitted effect of over 55% in size)
Procedure, shortened: (§2)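 qHTS of the MIPE 4.0 collection: 500 myeloma cells/well, 48 h drug exposure at 37C in 5% CO2, then CellTiter-Glo for 5 min at room temperature before luminescence reading.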

[4] = Quantitative High-Throughput drug screen in 47 multiple myeloma cell lines against the NCATS MIPE library collection: JJN3_DSMZ cell viability assay (AID 1918966; further: nearly all actives have a fitted effect of over 50% in size)
Procedure, shortened: as §1

[5] = Quantitative High-Throughput drug screen in 47 multiple myeloma cell lines against the NCATS MIPE library collection: Karpas25_ECACC cell viability assay (AID 1918968; further: nearly all actives have a fitted effect of over 35% in size)
Procedure, shortened: as §1

[6] = Quantitative High-Throughput drug screen in 47 multiple myeloma cell lines against the NCATS MIPE library collection: KMS27_JCRB cell viability assay (AID 1918970); further: nearly all actives have a fitted effect of over 30% in size
Procedure, shortened: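 KMS27_JCRB myeloma cells, 500 per well, exposed 48 h at 37 C, 5% CO2 to MIPE 4.0 compounds. Viability from ATP by CellTiter-Glo luminescence, normalized to DMSO (100%) and medium-only (0%) wells.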

[7] = Quantitative High-Throughput drug screen in 47 multiple myeloma cell lines against the NCATS MIPE library collection: KMS12BM_JCRB cell viability assay (AID 1918971); further: nearly all actives have a fitted effect of over 35% in size
Procedure, shortened: (§3)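 Myeloma cell lines, 500 cells per well, exposed to MIPE 4.0 library compounds for 48 h at 37C, 5% CO2. Viability from ATP by CellTiter-Glo luminescence; normalised to DMSO (100%) and media-only (0%) wells.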

[8] = Quantitative High-Throughput drug screen in 47 multiple myeloma cell lines against the NCATS MIPE library collection: KMS20_JCRB cell viability assay (AID 1918973); further: nearly all actives have a fitted effect of over 45% in size
Procedure, shortened: as §1

[9] = Quantitative High-Throughput drug screen in 47 multiple myeloma cell lines against the NCATS MIPE library collection: KMS21BM_JCRB cell viability assay (AID 1918974); conditions: ATP luminescence, 48 h; viability: at 45.8 µM (top of the series) unless noted
Procedure, shortened: as §1

[10] = Quantitative High-Throughput drug screen in 47 multiple myeloma cell lines against the NCATS MIPE library collection: KMS26_JCRB cell viability assay (AID 1918975); further: nearly all actives have a fitted effect of over 45% in size
Procedure, shortened: as §3

[11] = Quantitative High-Throughput drug screen in 47 multiple myeloma cell lines against the NCATS MIPE library collection: MMM1_PLB cell viability assay (AID 1918976); further: nearly all actives have a fitted effect of over 35% in size
Procedure, shortened: (§4)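 Viability after 48 h drug exposure was measured as ATP-dependent luminescence. Cells, 500 per well, sat at 37 °C under 5% CO2; DMSO wells set 100%, media-only wells 0%.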

[12] = Quantitative High-Throughput drug screen in 47 multiple myeloma cell lines against the NCATS MIPE library collection: MOLP8_DSMZ cell viability assay (AID 1918977); further: nearly all actives have a fitted effect of over 45% in size
Procedure, shortened: as §4

[13] = Quantitative High-Throughput drug screen in 47 multiple myeloma cell lines against the NCATS MIPE library collection: NCIH929_DSMZ cell viability assay (AID 1918978); further: nearly all actives have a fitted effect of over 35% in size
Procedure, shortened: as §4

[14] = Quantitative High-Throughput drug screen in 47 multiple myeloma cell lines against the NCATS MIPE library collection: MM1S_ATCC cell viability assay (AID 1918980); further: nearly all actives have a fitted effect of over 45% in size
Procedure, shortened: as §4

[15] = Quantitative High-Throughput drug screen in 47 multiple myeloma cell lines against the NCATS MIPE library collection: MM1R_ATCC cell viability assay (AID 1918981); further: nearly all actives have a fitted effect of over 35% in size
Procedure, shortened: as §4

[16] = Quantitative High-Throughput drug screen in 47 multiple myeloma cell lines against the NCATS MIPE library collection: H1112_PLB cell viability assay (AID 1918967; further: nearly all actives have a fitted effect of over 30% in size)
Procedure, shortened: as §1

[17] = Quantitative High-Throughput drug screen in 47 multiple myeloma cell lines against the NCATS MIPE library collection: KMS12PE_JCRB cell viability assay (AID 1918972); further: nearly all actives have a fitted effect of over 30% in size
Procedure, shortened: as §2

[18] = Quantitative High-Throughput drug screen in 47 multiple myeloma cell lines against the NCATS MIPE library collection: KMS28PE_JCRB cell viability assay (AID 1918983); further: nearly all actives have a fitted effect of over 35% in size
Procedure, shortened: as §4

[19] = Quantitative High-Throughput drug screen in 47 multiple myeloma cell lines against the NCATS MIPE library collection: OCIMY1_PLB cell viability assay (AID 1918979); further: nearly all actives have a fitted effect of over 35% in size
Procedure, shortened: as §4

[20] = Quantitative High-Throughput drug screen in 47 multiple myeloma cell lines against the NCATS MIPE library collection: LP1_DSMZ cell viability assay (AID 1918982); further: nearly all actives have a fitted effect of over 35% in size
Procedure, shortened: as §4
Potency means the concentration at half of the fitted maximal effect.

Row | Compound | Potency [1] | Potency [2] | Potency [3] | Potency [4] | Potency [5] | Potency [6] | Potency [7] | Potency [8] | Potency [9] | Potency [10] | Potency [11] | Potency [12] | Potency [13] | Potency [14] | Potency [15] | Potency [16] | Potency [17] | Potency [18] | Potency [19] | Potency [20]
1 | CNC(=O)c1ccccc1Nc1nc(Nc2ccc(N3CCOCC3)cc2OC)ncc1Cl | 0.209 µM (active) | 105 nM (active) | 5.26 µM (active) | 3.72 µM (active) | 0.209 µM (active) | 0.132 µM (active) | 13.2 µM (active) | 2.35 µM (active) | 209 nM (active) | 0.418 µM (active) | 0.526 µM (active) | 14.8 µM (active) | 166 nM (active) | 0.662 µM (active) | 0.833 µM (active) | – | – | – | – | –
2 | Nc1ccn([C@@H]2O[C@H](CO)[C@H](O)C2(F)F)c(=O)n1 | 0.526 µM (active) | 105 nM (active) | 0.0526 µM (active) | – | 3.72 µM (active) | 0.0526 µM (active) | 0.0264 µM (active) | 0.418 µM (active) | – | – | – | – | 264 nM (active) | 0.0187 µM (active) | 0.0093 µM (active) | 0.0187 µM (active) | 74.3 nM (active) | 0.469 µM (active) | – | –
3 | CC1(C)CC(=O)c2c(C(F)(F)F)nn(-c3ccc(C(N)=O)c(NC4CCC(OC(=O)CN)CC4)c3)c2C1 (stereo unspecified) | 0.148 µM (active) | 132 nM (active) | 0.118 µM (active) | 0.132 µM (active) | 0.187 µM (active) | 0.0743 µM (active) | 0.187 µM (active) | 0.148 µM (active) | – | – | 0.418 µM (active) | 0.148 µM (active) | 148 nM (active) | 0.209 µM (active) | 0.209 µM (active) | – | 132 nM (active) | 0.235 µM (active) | 0.469 µM (active) | –
4 | CN1CCC(CNc2ccc3ncc(-c4cccc(OC(F)(F)F)c4)n3n2)CC1 | 9.35 µM (active) | 8330 nM (active) | 4.69 µM (active) | – | 7.43 µM (active) | 14.8 µM (active) | 20.9 µM (active) | 3.32 µM (active) | 9350 nM (active) | 18.7 µM (active) | 18.7 µM (active) | 18.7 µM (active) | 7430 nM (active) | 7.43 µM (active) | 20.9 µM (active) | 8.33 µM (active) | – | 18.7 µM (active) | 20.9 µM (active) | 26.4 µM (active)
5 | COc1cc(-c2nn(C3CCC(N4CCN(C(C)=O)CC4)CC3)c3ncnc(N)c23)ccc1NC(=O)c1cc2ccccc2n1C (stereo unspecified) | 2.35 µM (active) | 235 nM (active) | 2.96 µM (active) | 7.43 µM (active) | – | – | 10.5 µM (active) | – | – | 14.8 µM (active) | 16.6 µM (active) | 10.5 µM (active) | – | 5.9 µM (active) | 5.9 µM (active) | 0.0833 µM (active) | – | 14.8 µM (active) | 7.43 µM (active) | –
6 | COc1cc(OC2CCN(C)CC2)ccc1Nc1ncc2c(n1)n(C1CCCC1)c(=O)n2C | 11.8 µM (active) | 11800 nM (active) | 3.72 µM (active) | – | 6.62 µM (active) | 20.9 µM (active) | 9.35 µM (active) | 7.43 µM (active) | – | 13.2 µM (active) | – | – | 6620 nM (active) | 11.8 µM (active) | 18.7 µM (active) | 14.8 µM (active) | 7430 nM (active) | – | – | –
7 | Cc1c(CN2CCN(S(C)(=O)=O)CC2)sc2c(N3CCOCC3)nc(-c3cnc(N)nc3)nc12 | 0.0662 µM (active) | 18.7 nM (active) | 0.264 µM (active) | 0.0469 µM (active) | 0.0187 µM (active) | – | 0.0132 µM (active) | 0.0372 µM (active) | – | – | 0.0235 µM (active) | – | 5.3 nM (active) | 0.0132 µM (active) | 0.0264 µM (active) | 1.18 µM (active) | – | 0.0209 µM (active) | 0.0418 µM (active) | –
8 | O=C(Nc1nc2cccc(-c3ccc(CN4CCS(=O)(=O)CC4)cc3)n2n1)C1CC1 | 18.7 µM (active) | 5900 nM (active) | 3.32 µM (active) | 7.43 µM (active) | 16.6 µM (active) | – | 7.43 µM (active) | 18.7 µM (active) | – | – | 9.35 µM (active) | 14.8 µM (active) | – | 20.9 µM (active) | 14.8 µM (active) | 23.5 µM (active) | – | 13.2 µM (active) | 23.5 µM (active) | 20.9 µM (active)
9 | COc1cc(C(=O)NS(=O)(=O)c2ccccc2C)ccc1Cc1cn(C)c2ccc(NC(=O)OC3CCCC3)cc12 | 16.6 µM (active) | inactive | 10.5 µM (active) | – | 8.33 µM (active) | – | 26.4 µM (active) | 6.62 µM (active) | – | 16.6 µM (active) | – | 18.7 µM (active) | 18700 nM (active) | – | 14.8 µM (active) | 20.9 µM (active) | – | 23.5 µM (active) | – | 20.9 µM (active)
10 | CCn1cc(-c2ccnc3[nH]c(-c4cccc(CN(C)C)c4)cc23)c(-c2ccc(NC(=O)N(C)C)cc2)n1 | 5.26 µM (active) | 5260 nM (active) | – | 16.6 µM (active) | 4.18 µM (active) | 7.43 µM (active) | 13.2 µM (active) | 4.18 µM (active) | 662 nM (active) | 18.7 µM (active) | 14.8 µM (active) | 8.33 µM (active) | 3320 nM (active) | 5.26 µM (active) | 20.9 µM (active) | 14.8 µM (active) | 5260 nM (active) | – | – | –
